Data: PubChem BioAssay (EPA / NIEHS)
Activity calls are given as the source filed them. Rule for the calls: active = hit-call score of the fitted dose curve at least 0.9, where 1 is the maximum; inactive = score below 0.9.

read-out: ATP-citrate lyase (ACLY), ACLY (gene 47); experiment: LTEA_HepaRG_ACLY: Life Technologies and Expression Analysis (LTEA) Assay for ATP-citrate lyase (ACLY) using HepaRG (AID 2283466); settings: mRNA level, 48 h; actives raise or lower the signal
Procedure: LTEA_HepaRG is a cell based, multiplexed-readout assay that uses HepaRG, a human liver cell line, with measurements taken at 48 hours after chemical dosing on a 96-well plate.LTEA_HepaRG_ACLY is one of 102 assay component(s) measured in the LTEA HepaRG cell culture assay. It is a marker of Steatosis.Data from the assay component LTEA_HepaRG_ACLY was analyzed into 1 endpoint. This assay endpoint, LTEA_HepaRG_ACLY, was analyzed with bidirectional fitting relative to DMSO as the negative control and baseline of activity. Using a type of inducible reporter, measures of mRNA induction for gain or loss-of-signal activity can be used to understand regulation of transcription factor activity. To generalize the intended target to other relatable targets, this assay endpoint is annotated to the lyase intended target family, where the subfamily is steatosis.
A total of 1060 chemcials from the ToxCast library were tested in eight-point concentration-response experiments. Cell culture and cytotoxicity assays were conducted at Thermo Fisher Scientific's Custom Services facility (Madison, WI). A single lot of human HepaRG cells (Thermo Fisher Scientific, Frederick, MD) was used for the cell culture experiments. 96-well format collagen type I coated plates of human HepaRG cells were prepared using established methods. Briefly, cryopreserved HepaRG cells were thawed, plated at a density of approximately 100,000 cells/well in HepaRG Thaw, Plate, and General Purpose media (HPRG770, Thermo Fisher Scientific), and incubated for 48 hours. 0.5% DMSO was selected as vehicle control to balance the requisite need of DMSO in HepaRG cultures to maintain differentiation (for example, baseline metabolism, proportions of hepatocytes vs. cholangiocytes), while enabling further hepatic receptor pathway activation (for example, PXR and CAR) in response to chemical exposure. 48 hours after plating, the culture medium was replaced with HepaRG Serum-Free Incudtion Media. Cells were exposed to each test chemical in duplicate and maintained in CO2 incubators for another 48 hours. Chemical plates were thawed to room temperature and 200x concentrations of treatment groups were prepared. 8-point conentration-reponse curves were made with the highest exposure at 100 uM, followed by half-log dilutions, all in 0.5% DMSO. Each test plate contained variouse controls, induction positive controls (1mM phenobarbital), cytotoxicity positive controls ([…] aflatoxin B1), vehicle controls (0.5% DMSO), and total lysis controls (0.5% DMSO). Cell morphology images were taken using an Essen IncuCyte FLR automated microscope, with six 96-well plates imaged in about 24 minutes. Images were captured and exported and JPEG files. Spent culture media was transfered to black-well plates for the LDH assay, and remaining media was sorted at -80 C for later use. Cells were treated with RLT buffer and frozen until shipped for gene expression analysis. Total RNA was isolated from the cell suspension in 75 uL of Buffer RLT (Qiagen, Germantown, MD 20874) by Quintiles/Expression Analysis (Durham, NC) using a custom isolation procedure. Total RNA from each plate well was transferred to a preamplification plate. Fluidigm's 96.96 Dynamic ArrayTM (Fluidigm, Amsterdam, the Netherlands) technology was used for gene expression analyses by quantitative reverse transcription polymerase chain reaction (qRT-PCR, performed by Quintiles/Expression Analysis, Durham, NC)89. Standard TaqManTM Assays (Applied Biosystems/ThermoFisher Scientific, Foster City, CA) were used to assess the expression of 93 genes selected based on their selectivity and sensitivity to important hepatic receptors known to be modulated by environmental chemicals; importance in human hepatocyte functionality; and hepatotoxicity. […]

Structure (SMILES) | AC50 | outcome
O=C(N[C@@H](Cc1ccccc1)[C@@H](O)C(=O)N1C[C@@H](O)[C@@H](O)C1)c1cc2cc(Cl)ccc2[nH]1 | 50 µM (active) | 
CCc1c(C(=O)NN2CCCCC2)nn(-c2ccc(Cl)cc2Cl)c1-c1ccc(Br)cc1 | 12.5 µM (active) | 
CC(C)c1ccc(C(=O)N=C(N)N)cc1S(C)(=O)=O |  | inactive
CN1CCN(Cc2cc(-c3ccc4[nH]c(=O)oc4c3)co2)[C@@H](c2ccc(F)cc2)C1 |  | inactive
CCCCc1ccc2c(n1)[C@@H](c1ccc(OC)cc1C[C@H](C)C(=O)O)[C@H](C(=O)O)[C@H]2c1ccc2c(c1)OCO2 |  | inactive
CCCc1cc(=O)[nH]c(=S)[nH]1 |  | inactive
CNCc1cc(F)ccc1Oc1ccc(Cl)c(Cl)c1 |  | inactive
Nc1nc(N)c2nc(CNc3ccc(C(=O)N[C@@H](CCC(=O)O)C(=O)O)cc3)cnc2n1 |  | inactive
O=c1c(O)c(-c2ccc(O)c(O)c2)oc2cc(O)cc(O)c12 |  | inactive
Cc1ccc(C(C)C)c(O)c1 |  | inactive
CCCCC(CC)COC(=O)CC(C(=O)OCC(CC)CCCC)S(=O)(=O)O (stereo not given) | 90.7 µM (active) | 
Nc1ccc(S(=O)(=O)c2ccc(N)cc2)cc1 |  | inactive
CC(=O)C(C)=CC1C(C)=CCCC1(C)C (stereo not given) |  | inactive
Nc1ccc2c(c1)C(=O)c1ccccc1C2=O |  | inactive
CCCCOC(=O)CCCCCCCCC(=O)OCCCC |  | inactive
COc1ccc(C)cc1N |  | inactive
Cc1ccccc1Cl |  | inactive
CCCCCCCCCCC |  | inactive
Cc1ccc(C)c(O)c1C |  | inactive
CN[C@H]1CC[C@@H](c2ccc(Cl)c(Cl)c2)c2ccc(S(N)(=O)=O)cc21 | 63.6 µM (active) | 

Structure (SMILES) | AC50 | outcome
CCCCCCOCCO |  | inactive
CCCCCCCCCCCCCCCC |  | inactive
COc1ccc(S(=O)(=O)N2C(=O)[C@@](c3ccccc3OC)(N3C[C@H](O)C[C@H]3C(=O)N(C)C)c3cc(Cl)ccc32)c(OC)c1 | 90.5 µM (active) | 
Cc1ccc(N(C)C)cc1 |  | inactive
O=C(O)Cc1ccccc1Nc1c(Cl)cccc1Cl |  | inactive
OC[C@@H](O)[C@@H](O)[C@H](O)[C@H](O)CO |  | inactive
COc1cc(S(=O)(=O)O)c(C)cc1N=Nc1c(O)ccc2cc(S(=O)(=O)O)ccc12 |  | inactive
Clc1cc(Cl)c(Cl)cc1Cl |  | inactive
CCCCCCCC=O |  | inactive
NCC1(Cc2noc(=O)[nH]2)CCCCC1 |  | inactive
Cc1cccc(C)c1O |  | inactive
Oc1ccc2c(c1)OC[C@@H](N1CCC(O)(c3ccc(F)cc3)CC1)[C@H]2O |  | inactive
CC=Cc1ccc(O)c(OC)c1 |  | inactive
CC(=O)OCCOCCOCCOC(C)=O |  | inactive
CCCCCCC(=O)OCC |  | inactive
CCCCCCCCCCCC(=O)OC |  | inactive
C[C@]12C=CC(=O)C=C1CC[C@@H]1[C@@H]2C(=O)C[C@@]2(C)[C@H]1CC[C@]2(O)C(=O)CO |  | inactive
CC1(C)CC(N=C=O)CC(C)(CN=C=O)C1 (stereo not given) |  | inactive
O=c1[nH]cc(F)c(=O)[nH]1 |  | inactive
FC(F)(F)C(F)(F)C(F)(F)C(F)(F)C(F)(F)C(F)(F)CCI |  | inactive
